Assay results reported in PubChem BioAssay (NCATS).
Records with an inconclusive call do not appear. Calls of active or inactive are those of the source. Calls come from the whole dose curve; as a rule, active = well fitted activation curve with a large enough effect; inconclusive = small, poorly fitted or top-dose-only effect; inactive = flat fitted curve, though single readings scatter.

experiment: Primary redox qHTS assay for identification of artifact compounds. (AID 1845223); details: Amplex Red/HRP redox cycling with DTT, fluorescence; series mostly up to 53.8 µM; redox activity (% of DA3003): at the top concentration;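 note: 0% = DMSO and 100% = reference compound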
In short: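 Redox-cycling detection via DTT (250 uM final) oxidation coupled to Amplex Red (25 uM)/HRP (250 mU/mL) in HBSS. 15 min preincubation plus 30 min after DTT, room temperature. Ex/Em 525/598 nm; 4-parameter Hill fit against DMSO and 10 uM DA3003.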

| SMILES | redox activity (% of DA3003) |
| --- | --- |
| C/C(=C\CCC(C)C1CC(O)C2(C)C3CCC4C(C)(C)C(OC5OCC(O)C(O)C5O)CCC45CC35CC(O)C12C)C(=O)O (centres undefined) | -5.41% [at 25.6 µM] (inactive) |
| CC1=C2CC(O)(C(C)(C)O)C(O[C@@H]3O[C@H](CO)[C@@H](O)[C@H](O)[C@H]3O)CC(C)C2CC1=O (some centres undefined) | -16.4% [at 25.6 µM] (inactive) |
| Cc1nc2cc(-c3cc(F)cc(C#N)c3)ccc2s1 | -7.09% (inactive) |
| CC1CC2OCC3(O)CCC(O)C(C14CC(c1ccoc1)OC4=O)C23CO (centres undefined) | -8.99% (inactive) |
| O=C(O)CCc1cc2ccoc2cc1O[C@@H]1O[C@H](CO)[C@@H](O)[C@H](O)[C@H]1O | -0.487% (inactive) |
| CC(C)Oc1ccc(-c2nc(-c3cccc4c3CCC4NCCC(=O)O)no2)cc1C#N (centres undefined) | 11.8% (inactive) |
| FC(F)(F)Oc1ccc(-c2ccc3nnc(C(F)(F)F)n3c2)cc1 | -0.224% (inactive) |
| CC(C)=CCC[C@](C)(O[C@@H]1O[C@H](CO)[C@@H](O)[C@H](O)[C@H]1O)[C@H]1CC[C@]2(C)[C@@H]1[C@H](O)CC1[C@@]3(C)CC[C@H](O)C(C)(C)C3[C@@H](O[C@@H]3O[C@H](CO)[C@@H](O)[C@H](O)[C@H]3O[C@@H]3O[C@@H](C)[C@H](O)[C@@H](O)[C@H]3O)C[C@]12C (some centres undefined) | 5.49% [at 11.5 µM] (inactive) |
| NC(=O)C(O[C@@H]1O[C@H](CO[C@@H]2O[C@H](CO)[C@@H](O)[C@H](O)[C@H]2O)[C@@H](O)[C@H](O)[C@H]1O)c1ccccc1 (some centres undefined) | -13.1% [at 25.6 µM] (inactive) |
| CC(=O)O[C@H]1C[C@@H](O)C(C)(C)C2C[C@@H](OC(C)=O)[C@]3(C)C(CC[C@@]4(C)[C@H](c5ccoc5)OC(=O)[C@H]5O[C@]543)[C@]21C (some centres undefined) | 7.71% [at 25.6 µM] (inactive) |
| O=C(OC[C@H]1O[C@H](O[C@H]2CO[C@H](CO)[C@@H](O)[C@@H]2O)[C@H](O)[C@@H](O)[C@H]1O)c1ccccc1 | -2.2% [at 25.6 µM] (inactive) |
| COc1ccc(C(=O)NCc2cc(C(C)C)no2)cc1OC1CCN(C)CC1 | -0.621% (inactive) |
| CC[C@@H](C)[C@H](N)C(=O)N1Cc2ccccc2C1 | -5.56% (inactive) |
| C=C(C)[C@@H]1CC[C@]2(C)CC[C@]3(C)C(CCC4[C@@]5(C)CC[C@H](O)C(C)(C)C5CC[C@]43C)C12 (some centres undefined) | -0.378% [at 25.6 µM] (inactive) |
| CC1=C2C(=O)C=C(CO)C2C2OC(=O)C(CS(=O)(=O)O)C2C(OC(=O)Cc2ccc(O)cc2)C1 (centres undefined) | -9.54% [at 25.6 µM] (inactive) |
| C=C1CC[C@@]2(OC1)O[C@H]1CC3C4CC=C5C[C@@H](O[C@@H]6O[C@@H](C)[C@H](O)[C@@H](O)[C@H]6O)C[C@@H](O[C@@H]6O[C@H](C)[C@H](O)[C@H](O)[C@H]6O[C@@H]6O[C@@H](C)[C@H](O)[C@@H](O)[C@H]6O)[C@]5(C)C4CC[C@]3(C)[C@H]1[C@@H]2C (some centres undefined) | 1.1% [at 11.5 µM] (inactive) |
| O=C(OC[C@H]1O[C@H](O[C@]2(CO)O[C@H](CO)[C@@H](O)[C@@H]2O)[C@H](O)[C@@H](O)[C@@H]1O)c1ccc(O)cc1 | -11.1% [at 25.6 µM] (inactive) |
| CC(C)=CCC/C(C)=C/CO[C@@H]1O[C@H](CO[C@@H]2OC[C@](O)(CO)[C@H]2O)[C@@H](O)[C@H](O)[C@H]1O | -13.5% [at 25.6 µM] (inactive) |
| N[C@@H](CC(=O)Nc1ccc(Oc2cc(F)c(F)cc2Br)cc1)C(=O)O | 11.8% (inactive) |
| C=C(C)[C@@H]1CC[C@]2(C(=O)O)CC[C@]3(C)[C@H](CCC4[C@@]5(C)CCC(=O)C(C)(C)C5C(O)C[C@]43C)C12 (some centres undefined) | 14.7% [at 25.6 µM] (inactive) |

| SMILES | redox activity (% of DA3003) |
| --- | --- |
| COc1cc(C(CO)C(OC2OC(CO)C(O)C(O)C2O)c2ccc(O)c(OC)c2)ccc1O (centres undefined) | -6.21% [at 25.6 µM] (inactive) |
| CC/C=C/C=C/C1(C)OC(CC(CO)OC)=CC1=O (centres undefined) | 16.7% (inactive) |
| C=C1CCC(OC(C)=O)C2(C)CC3OC(=O)C(C)=C3CC12 (centres undefined) | -10.4% (inactive) |
| COC(=O)C1=COC(O[C@@H]2O[C@H](CO)[C@@H](O)[C@H](O)[C@H]2O)C2C(C)C(=O)CC12 (some centres undefined) | -11% (inactive) |
| OC[C@H]1O[C@@H](Oc2cc(O)cc(-c3cc4ccc(O[C@@H]5O[C@H](CO)[C@@H](O)[C@H](O)[C@H]5O)cc4o3)c2)[C@H](O)[C@@H](O)[C@@H]1O | -7.84% [at 25.6 µM] (inactive) |
| Cc1noc2c1-c1ccccc1C(c1ccc(Cl)cc1)=N[C@H]2CC(N)=O | 7.28% (inactive) |
| COc1cn(-c2ccc(-n3cccn3)cc2F)nc(-c2ccnn2-c2ccccc2)c1=O | -3.86% (inactive) |
| C[C@@H]1O[C@@H](O[C@@H]2[C@@H](O)[C@H](O[C@H]3[C@H](O[C@H]4CC[C@@]5(C)C(CC[C@]6(C)C5CC=C5[C@@H]7CC(C)(C)CC[C@]7(C(=O)O[C@@H]7O[C@H](CO)[C@@H](O)[C@H](O)[C@H]7O)CC[C@]56C)C4(C)C)O[C@H](C(=O)O)[C@@H](O)[C@@H]3O)OC[C@H]2O)[C@H](O)[C@H](O)[C@H]1O (some centres undefined) | -4.9% [at 11.5 µM] (inactive) |
| NC(N)=NCCC[C@H](NC(=O)c1sccc1NS(=O)(=O)c1cccc2nsnc12)C(=O)O | 0.0749% (inactive) |
| Cc1cc(CO)c(O)c(C(=O)CC2CC(=O)NC(=O)C2)c1 | -11% (inactive) |
| COc1cc(/C=C/C(=O)O[C@H]2C[C@@H]3C(C(=O)O)=CO[C@@H](O[C@@H]4O[C@H](CO)[C@@H](O)[C@H](O)[C@H]4O)[C@@H]3[C@H]2C)ccc1O | -8.05% [at 25.6 µM] (inactive) |
| CC1=CC(=O)C(=C(C)C)CC2C(C)(O)CCC12O (centres undefined) | -10.8% (inactive) |
| CC1=C2CC3C(CCC3(C)O)C(C)(O)CC2OC1=O (centres undefined) | -9.46% (inactive) |
| C[C@H]1[C@H](C)CC[C@]2(C(=O)O)CC[C@]3(C)C(=CCC4[C@@]5(C)C[C@@H](O)[C@H](O)C(C)(C)C5CC[C@]43C)[C@H]12 (some centres undefined) | -12% [at 25.6 µM] (inactive) |
| Cc1c(Cc2ccc3ccccc3n2)c2cc(F)ccc2n1CC(=O)O | 3.23% (inactive) |
| C[C@@H]1O[C@@H](O[C@H]2[C@@H]3C=CO[C@@H](O[C@@H]4O[C@H](CO)[C@@H](O)[C@H](O)[C@H]4O)[C@@H]3[C@@]3(CO)O[C@@H]23)[C@H](O)[C@H](O)[C@H]1OC(=O)/C=C/c1ccc(O)cc1 | -12.7% [at 25.6 µM] (inactive) |
| C[C@]12CCC[C@](C)(C(=O)O)C1[C@@H](O)[C@@H](O)C13CC(CCC12)C(CO)(O[C@@H]1O[C@H](CO)[C@@H](O)[C@H](O)[C@H]1O)C3 (some centres undefined) | -14.5% [at 25.6 µM] (inactive) |
| OC[C@H]1O[C@@H](OCc2ccccc2)[C@H](O[C@@H]2OC[C@@H](O)[C@H](O)[C@H]2O)[C@@H](O)[C@@H]1O | -11.4% [at 25.6 µM] (inactive) |
| COCC1OC(n2cnc3c(=O)[nH]cnc32)C(O)C1O (centres undefined) | -13.5% (inactive) |
